Compound activity (PubChem BioAssay)
Anesthetic bind = qHTS Assay for Identification of Novel General Anesthetics | AID 485281, 2010 | apoferritin/1-aminoanthracene competitive binding, fluorescence | actives 0.074% (n = 350,000) | Potency, µM (highest dose often 77.5 µM), for inactives: top-dose activity change, negative = displacement, hits mostly inhibitors; also: potency is read from the fitted curve at half-maximal effect; % is scaled to controls: 0 for no effect and ±100 for the full control effect; nearly all actives have a fitted effect of over 20% in size
Target sequence (P02791 2-175 limits assumed): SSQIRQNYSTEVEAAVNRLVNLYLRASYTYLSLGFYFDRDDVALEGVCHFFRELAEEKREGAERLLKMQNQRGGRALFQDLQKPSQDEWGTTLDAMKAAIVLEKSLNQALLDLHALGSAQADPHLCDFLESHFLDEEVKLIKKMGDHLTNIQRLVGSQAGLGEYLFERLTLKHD
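Read-out: endpoint 1-AMA fluorescence, excitation 380 nm and emission 535 nm, after compounds sit 10 min at room temperature with 10 uM horse-spleen apoferritin in 50% saturated 1-AMA/PBS. Values come from four-parameter Hill fits.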
TDP43 rescue = qHTS of TDP-43 Inhibitors; TDP-43 expressing yeast growth rescue, BacTiter-Glo, 24 h; Potency, µM (doses to about 46.1 µM), for inactives: top-dose growth rescue (activation), hits mostly activators; actives 1.8% (n = 410,000); AID 652104, 2013; also: potency is read from the fitted curve at half-maximal effect; % of control where 0% means no effect; nearly all actives have a fitted effect of over 50% in size
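Galactose-induced TDP-43 yeast, OD600=0.02, compound pinned; 24 hr, 30 deg C; BacTiter-Glo luminescence for growth. Inhibitors of TDP-43 toxicity read as activators.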
pAkt inh = HTS Assay for Inhibitors of Akt Phophorylation: Primary Screen; Neuro2A IGF-stimulated pAkt S473 HTRF, 20 min; hits give low values; activity change, % for hits at 50 µM; actives 0.32% (n = 360,000); in the data active = activity change below about -80%; inconclusive = mostly about -51% to -80%; also: % is scaled to controls: 0 for no effect and ±100 for the full control effect
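Neuro2A cells in DMEM with 0.5% FBS, overnight at 37 deg C, given compound at single 50 µM final, then IGF (6 nM final) for 20 min at 37 deg C. Lysed; phospho-Akt Ser473 by HTRF after 24 h, 665/615 ratio.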
Mito fusion act = qHTS Assay for Small Molecule Inhibitors of Mitochondrial Division or Activators of Mitochondrial Fusion; actives 0.23% (n = 320,000); AID 485298, 2010; S. cerevisiae fusion-defective mutant growth rescue, CellTiterGlo 48 h; Potency, µM (top dose mostly 46.1 µM), for the others: at the top dose growth rescue (activation), hits mostly activators; also: potency is read from the fitted curve at half-maximal effect; % of control where 0% means no effect; nearly all actives have a fitted effect of over 45% in size
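Read-out: ATP-based luminescence (CellTiterGlo, 10 min ambient) reporting growth of fusion-defective ts yeast after 48 hours at 37C on glycerol/ethanol YPEG medium in the presence of compound.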
aSyn yeast inh = qHTS of alpha-syn Inhibitors; Yeast expressing alpha-synuclein, growth rescue, BacTiter-Glo, 24 h; Potency, µM (series often up to 46.1 µM), inactives show at the highest dose growth rescue (activation), usual class: activators; actives 0.14% (n = 370,000); AID 652106, 2013; also: potency is read from the fitted curve at half-maximal effect; % of control where 0% means no effect; nearly all actives have a fitted effect of over 65% in size
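Rescue of yeast growth: cells expressing toxic alpha-synuclein, induced in galactose at OD600 0.02, incubated with compound 24 h at 30 C. ATP luminescence quantified growth; inhibitors of toxicity appear as activators.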
CCT modulator = High-Throughput Screening for Modulators of Cytosolic Chaperonin Activity | AID 651819, 2012 | activity change, % (concentration not given with the values), hits read low | actives 0.3% (n = 360,000) | purified chaperonin ATPase assay, HTRF ADP detection, 30 min; in the data active = activity change below about -30%; also: % is scaled to controls: 0 for no effect and ±100 for the full control effect
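TRiC at 40 or 20 nM final (batch-dependent) in 30 mM Tris pH 7.4, 100 mM KCl, 5 mM MgCl2, 1 mM DTT, with compound at single 76 uM and 10 uM ATP, 30 min at 37 deg C. ADP detected by HTRF Transcreener, 665/615 ratio.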
An asterisk follows results filed as active; i = inactive; ? = inconclusive; nt = not tested or not shown; [ ] = dose if it differs, or a comment. Shown are actives, neighbours in structure and some others; about 2.5% of the full set was active somewhere. Unless noted, calls follow the shape of the dose curve; as a rule, active = well fitted curve in the direction sought with a large enough effect; inconclusive = small, poorly fitted or top-dose-only effect, or another doubt; inactive = no such curve, though single readings can be large; an effect the other way counts as inactive or inconclusive.

SMILES	Anesthetic bind	TDP43 rescue	pAkt inh	Mito fusion act	aSyn yeast inh	CCT modulator
c1ccc(CSc2nc3ncccn3n2)cc1	nt	16µM*	i	2%	-9%[1.84 µM]	3
C=C1c2cccc(O)c2C(O)=C2C(=O)[C@@]3(O)C(O)=C(C(N)=O)C(=O)[C@@H](N(C)C)[C@@H]3[C@@H](O)[C@H]12	-10%[29.3 µM]	nt	nt	nt	nt	nt
O=C(Nc1nccs1)C(Br)C(Br)c1ccccc1 (stereo not drawn)	-14%	10µM*	i	-12%	0%	1
N/C(=N\OC(=O)c1ccc(Cl)cc1Cl)c1ccccc1	-8%	-15%	i	-4%	-45%	1
CC(C)CCn1c(=O)c2sccc2n2c(CCCC(=O)Nc3ccc(C(C)C)cc3)nnc12	-12%	4%	nt	nt	nt	nt
Cc1nn(-c2cccc(C(F)(F)F)c2)c(Cl)c1/C=N/Nc1cccc(C(=O)O)c1	-14%	?	i	24%	-14%	-3
CCCn1c(NC(=O)c2cccc(C)c2C)nc2ccccc21	-18%	20µM*	i	4%	?	1
CC[C@H](C)[C@H](NC(=O)[C@H](C)NC(=O)[C@H](CC(=O)O)NC(=O)[C@H](CO)NC(=O)[C@@H](N)Cc1cnc[nH]1)C(=O)N[C@@H](Cc1ccccc1)C(=O)N[C@H](C(=O)N[C@@H](CCC(N)=O)C(=O)N[C@@H](CCC(N)=O)C(=O)N[C@@H](Cc1ccc(O)cc1)C(=O)N[C@@H](CO)C(=O)N[C@@H](CCCCN)C(=O)N[C@@H](CC(C)C)C(=O)N[C@@H](CC(C)C)C(=O)N[C@@H](C)C(=O)N[C@@H](CCCCN)C(=O)N[C@@H](CC(C)C)C(=O)N[C@@H](C)C(=O)N[C@@H](CC(C)C)C(=O)N[C@@H](CCC(N)=O)C(=O)N[C@@H](CCCCN)C(=O)N[C@@H](Cc1ccc(O)cc1)C(=O)N[C@@H](CC(C)C)C(=O)N[C@@H](C)C(=O)N[C@@H](CO)C(=O)N[C@H](C(=O)N[C@@H](CC(C)C)C(=O)NCC(=O)N[C@@H](CO)C(=O)N[C@@H](CCCNC(=N)N)C(=O)N[C@H](C(=O)N[C@@H](CO)C(=O)N1CCC[C@H]1C(=O)N1CCC[C@H]1C(=O)N1CCC[C@H]1C(N)=O)[C@@H](C)O)[C@@H](C)CC)[C@@H](C)O	131%	nt	nt	nt	nt	nt
O=C(O)C1C2CCC(O2)C1C(=O)Nc1cnn(Cc2ccccc2)c1 (stereo not drawn)	-9%	-13%	i	-3%	0%	-2
COc1cccc(-c2nc(CCl)cs2)c1OC	-2%	14µM*	i	7%	1%	-1
COc1ccc(N2CCN(C(=O)c3nn(C)c4c3CSc3ccccc3-4)CC2)cc1	-1%	13µM*	nt	nt	nt	nt
COc1ccccc1C(=O)Oc1c(Sc2ccccc2)c(C)nn1-c1ccccc1	4%	21%	nt	nt	nt	nt
CC(C)CC(=O)NCC(c1ccc2c(c1)OCO2)N1CCN(c2ccccc2F)CC1 (stereo not drawn)	-11%	1%	nt	nt	nt	nt
COC(=O)c1sccc1NC(=O)Nc1ccc(C)cc1C	-2%	13µM*	i	-2%	0%	-1
Cc1nc(C)c(-c2csc(NCc3ccco3)n2)s1	-4%	1%	nt	-2%	-24%	3
Cc1ccc2c(c1)c(N=O)c(O)n2Cc1ccc(Cl)cc1	?	-1%	i	10µM*	14%	-2
CCc1ccc(N(CC)C(=O)Cc2c(C(=O)O)n(C)c3ccccc23)cc1	-1%	28µM*	i	17%	-11%	-3
Cn1c(=O)c(-c2ccccc2)c(O)c2ccccc21	-1%	20µM*	i	-2%	6%	0
Cc1nnc(NC(=O)c2ccc(S(=O)(=O)N3CC(C)CC(C)C3)cc2)o1 (stereo not drawn)	-16%	-7%	i	31%	16µM*	1
CCc1ccc2oc(-c3ccc(C)c(NC(=O)c4ccc(C#N)cc4F)c3)nc2c1	-8%	13%	nt	nt	0%	nt
CCOC(=O)Cc1ccc(NC(=O)N(Cc2ccc(OC)cc2)C2CCN(C(C)=O)CC2)cc1	3%	10%	nt	nt	nt	nt
O=S(=O)(Nc1ccc(-c2ccc(N3CCCCCC3)nn2)cc1)c1ccc(C(F)(F)F)cc1	-18%	5%	nt	nt	nt	nt
CCOc1ccc(C2c3c(oc4ccc(C)cc4c3=O)C(=O)N2CCCN(C)C)cc1 (stereo not drawn)	7%	13%	nt	nt	nt	nt
NC(=O)C1CCN(C(=S)c2ccc(-c3ccc(Br)cc3)o2)CC1	-4%	-8%	i	1%	-5%	-3
O=C(NC(=S)N1CCN(c2nc(-c3ccccc3)cs2)CC1)c1cncc(Br)c1	-16%	16µM*	i	6%	?	2
SMILES	Anesthetic bind	TDP43 rescue	pAkt inh	Mito fusion act	aSyn yeast inh	CCT modulator
COc1ccccc1N1CCN(C(=O)c2oc3cc(C)cc(C)c3c2C)CC1	-20%	22µM*	i	27%	1%	-1
O=C1C=C(c2cccc(Br)c2)C[C@@H](c2ccc3c(c2)OCO3)C1	nt	11µM*	i	?	13%	-1
CC(=O)c1ccc(NC(=O)Cn2c(-n3nc(C)cc3C)nc(C)c(C)c2=O)cc1	-10%	27%	nt	nt	nt	nt
Cc1nc2c(ccc3nc(NC(=O)C(c4ccccc4)c4ccccc4)sc32)s1	-11%	-26%	i	7.1µM*	26%	-2
O=C(Nc1ccccc1)OCC1CCCO1 (stereo not drawn)	nt	3%	i	nt	2%	-1
CCCc1cc(=O)[nH]c(Nc2cc(Cl)cc(Cl)c2)n1	9%	13%	nt	nt	nt	nt
N/C(=N\C(=S)Nc1ccc2c(c1)OCO2)c1ccccc1	nt	20µM*	i	nt	-12%	-1
C/C=C/c1ccc(OC)cc1	-4%	nt	nt	nt	nt	nt
COc1ccc(CNc2nc(N)nc3nc[nH]c23)cc1	nt	nt	nt	nt	7%	nt
O=C(Nc1ccncc1)c1cnn2c1NC(=C1CC1)C=C2C(F)F	nt	nt	nt	nt	9%	nt
CCOc1cc(C)c(Cl)cc1S(=O)(=O)NCc1ccc2c(c1)OCO2	-8%	14µM*	i	9%	11%	0
O=C(OCCOCCN=C1NS(=O)(=O)c2ccccc21)c1ccccc1	0%	-6%	i	0%	2%	-1
Cc1onc(-c2ccccc2)c1C(=O)N1CCCN2C(=O)c3ccccc3C21 (stereo not drawn)	-4%	7%	i	3%	-4%	2
COc1cccc(C(=O)COc2ccccc2N2C(=O)C3C4C=CC(C4)C3C2=O)c1 (stereo not drawn)	-11%	4%	i	9%	13%	0
CCCCC(CC)CNC(=O)c1ccc2c(=O)n(CCOC)c(=O)[nH]c2c1 (stereo not drawn)	-4%	0%	nt	nt	-9%	nt
Cc1c(NC(=O)c2cccs2)cccc1-c1nc2ccccc2s1	-3%	?	i	16µM*	-19%	-1
CCc1ccccc1NC(=O)N1CC(CC)Oc2ccc(Cl)cc21 (stereo not drawn)	?	8%	nt	nt	nt	nt
Clc1ccc(Cn2c3c(c4ccccc42)CCc2cc4ccccc4nc2-3)cc1	nt	nt	nt	nt	-3%	nt
CC(NC(=O)c1nn(C)c2c1CSc1ccccc1-2)c1ccccc1 (stereo not drawn)	-2%	18µM*	nt	nt	nt	nt
COc1ccc(CC(=O)O/N=C(\N)Cc2ccc(OC)cc2)cc1	?	11µM*	i	4%	-8%	2
